A selection: hits, their analogues and other compounds. The true share with any hit is near 6%.
D1 ag: agonists of human D1 dopamine receptor; P21728; 360,000 compounds, 1% hits; activation, % at 2 µM; HEK293 T-REx D1 cells, calcium flux, agonist mode; AID 504660; in the data active = activation above about 30%; also: 0% is about no effect
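Tetracycline-induced HEK293 TREx D1 cells, force-coupled to calcium signalling, were dye-loaded with a no-wash calcium kit. Compound was pin-added after a 10 s baseline. Fluorescence was read kinetically at 1 cycle/s for 180 s, with calcium rises flagged as agonism.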
DRD3 antagonist: D3 dopamine receptor (human) antagonism; 360,000 compounds, 2.5% hits; D3R cells, DiscoveRx beta-arrestin luminescence, antagonist mode; stronger effect = lower value; max response, negative = inhibition, %; AID 652054; in the data active = max response below about -50%; inconclusive = no clear call, values can overlap the other calls; also: % is scaled to controls: 0 for no effect and ±100 for the full control effect
Target sequence (P35462 whole entry, looked up): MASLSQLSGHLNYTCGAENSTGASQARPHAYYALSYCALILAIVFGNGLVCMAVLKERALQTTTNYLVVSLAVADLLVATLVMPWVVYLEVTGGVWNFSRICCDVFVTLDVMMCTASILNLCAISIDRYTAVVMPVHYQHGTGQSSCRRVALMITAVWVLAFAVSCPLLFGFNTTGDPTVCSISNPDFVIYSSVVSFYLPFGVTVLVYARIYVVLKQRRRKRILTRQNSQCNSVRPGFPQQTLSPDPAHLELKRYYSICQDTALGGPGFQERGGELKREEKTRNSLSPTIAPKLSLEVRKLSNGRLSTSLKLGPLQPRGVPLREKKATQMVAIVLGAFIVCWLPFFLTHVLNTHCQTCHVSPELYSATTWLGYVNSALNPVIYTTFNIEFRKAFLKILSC
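Cells expressing the human receptor were seeded at 1500 cells/well, incubated overnight at 37 degrees C in 5% CO2, then exposed to library compounds with dopamine controls for 90 minutes at 37 degrees C before luminescent detection.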
D1 antag: human D1 dopamine receptor antagonism. P21728. HEK293 TREx D1 cells, calcium flux, dopamine EC80; stronger effect = lower value. activity change, negative = inhibition, % at 10 µM. 360,000 compounds, 3.2% hits. AID 504652; in the data active = activity change below about -30%; also: % is scaled to controls: 0 for no effect and ±100 for the full control effect
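Calcium flux readout: force-coupled, inducible Hek293 Trex D1 line, cells induced overnight at 30 C with tetracycline, dye-loaded 30–90 min at RT. Antagonism scored against EC80 dopamine challenge given 180 s after compound.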
D1 potentiator: human D1 dopamine receptor positive modulation; P21728; HEK293 TREx D1 cells, calcium flux, dopamine EC20 potentiation; potentiation, % at 10 µM; 360,000 compounds, 0.036% hits; AID 504651; in the data active = potentiation above about 30%; also: 0% is about no effect
DRD3 agonist: activates the human D3 dopamine receptor; max activation, %; D3R DiscoveRx beta-arrestin cells, luminescence, 90 min; 410,000 compounds, 0.58% hits; P35462; in the data active = max activation above about 30%; also: 0% is about no effect
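Agonist mode: compounds and dopamine controls were applied to plated cells for 90 min at 37 degrees C after an overnight attachment at 1500 cells/well. Luminescent read-out followed 30 - 60 minutes at room temperature with DiscoveRx detection reagent.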
* hit, by the source's call; ? = inconclusive; / = not tested or not shown.

SMILES	D1 ag	DRD3 antagonist	D1 antag	D1 potentiator	DRD3 agonist
CCOC(=O)C1=C(CN2CCN(c3ccc(Cl)cc3)CC2)NC(=O)NC1c1ccc(OC)cc1 (centres undefined)	0.6	/	15.9	-4.8	-17.7
CC(=O)NS(=O)(=O)c1ccc(NC(=O)c2ccc(Cl)cc2[N+](=O)[O-])cc1	1.9	13.5	-6.7	-1.0	4.2
CCCCn1nnnc1C1(C)CCC(=O)N1CCCn1ccnc1 (centres undefined)	/	-105.5*	/	/	-13.0
CCC(CC)C(=O)Nc1ccc(Sc2ccc([N+](=O)[O-])cc2)cc1	31.5*	13.4	-34.7*	-7.9	-4.7
Cc1ccc2c(c1)C1CN(C)CCC1N2C(=O)c1cccc(S(=O)(=O)N2CC(C)CC(C)C2)c1 (centres undefined)	1.7	-25.5	9.8	-6.2	-12.5
Cc1ccc(S(=O)(=O)c2ncccc2[N+](=O)[O-])cc1	2.1	-90.0*	-17.1	-2.3	-6.7
CCCCNC(=O)c1cnc2sc(N3CCCCCC3)nn2c1=O	-0.1	/	8.3	-6.0	-7.4
c1ccc(COc2cccc(-c3cc4nc(NCCc5ccncc5)ccn4n3)c2)cc1	/	77.4	/	/	87.9*
CCCN1C2CCCC1CC(NC(=O)c1ccc(C(C)(C)C)cc1)C2 (centres undefined)	8.3	-18.7	10.0	4.3	-9.2
O=C(CSc1nnc(C2CC2)n1-c1ccccc1)NCCc1ccccc1	5.4	-60.1*	-6.6	-4.1	-3.0
CC(O)[C@@H]1NC(=O)[C@H](Cc2ccccc2)NC(=O)[C@H](C(C)O)NC(=O)[C@H](CCCCN)NC(=O)[C@H](Cc2c[nH]c3ccccc23)NC(=O)[C@H](Cc2ccccc2)NC(=O)[C@H](Cc2ccccc2)NC(=O)[C@H](CC(N)=O)NC(=O)[C@H](CCCCN)NC(=O)[C@@H](NC(=O)CNC(=O)[C@H](C)N)CSSC[C@@H](C(=O)O)NC(=O)[C@H](CO)NC1=O (some centres undefined)	/	/	/	/	-4.9
CC1(C)O[C@@H]2[C@H](O1)[C@@H](COS(=O)(=O)O)O[C@H]2n1cnc2c(N)ncnc21	3.0	/	-30.9*	-4.1	/
O=C1C=CC(=O)N1c1ccc2c(c1)Cc1cc(F)ccc1-2	/	-8.4	/	/	5.1
COC(=O)/C=C1\SC(=Nc2ccc(Cl)c(Cl)c2)NC1=O	2.4	1.3	10.0	-0.5	1.0
COC(=O)C1CCCN1C(=O)C1CCCN1C(=O)CNC(=O)OCc1ccccc1 (centres undefined)	2.9	-54.5*	-9.8	-11.0	2.4
O=C(O)c1cc(O)ccc1N=Nc1ccccc1	1.8	-20.5	-10.3	-0.6	-3.1
CCC(c1nnc(SCC(=O)N2CC(=O)Nc3ccccc32)n1Cc1ccccc1)N(C)C (centres undefined)	1.3	0.0	1.2	-6.7	-4.4
CCCNc1nc(C)cc(-c2cc(C(=O)NCc3ccccc3)on2)n1	5.8	5.4	-30.2*	-1.1	-10.4
O=C1C2CC=CCC2C(=O)N1Cc1ccccc1 (centres undefined)	1.4	-5.2	2.8	-8.3	5.6
Cc1cc2c(s1)c1cnn(Cc3ccc(Br)cc3F)c(=O)c1n2C	2.0	/	-16.7	-5.0	/
O=C(Nc1cccnc1)Nc1ccccc1Cl	1.8	4.1	8.4	0.6	5.2
O=c1c(NCCc2ccc(Cl)cc2)nccn1-c1ccccc1	2.8	/	-18.4	-0.9	-12.7
Clc1ccc(OCCNCCc2ccccc2)cc1	24.7	-59.2*	-17.6	-10.4	11.1
CCC1=C(c2ccc(C)cc2)S(=O)(=O)N=C1N1CCC(C(=O)Nc2ccccc2C(=O)OC)CC1	2.0	/	7.4	-7.9	17.8
CCOC(=O)C1(CCOc2ccccc2)CCN(Cc2cccc(OC)c2O)CC1	13.2	-23.6	-44.8*	-6.8	-14.3
SMILES	D1 ag	DRD3 antagonist	D1 antag	D1 potentiator	DRD3 agonist
CC(C)(C)NS(=O)(=O)c1ccc2nc(NC(=O)c3cccnc3)sc2c1	4.4	/	7.9	3.4	9.4
CC(C)c1ccc(NC(=O)[C@H](NC(=O)[C@@H]2Cc3ccccc3CN2)c2ccccc2)cc1	8.1	-97.7*	12.1	-2.2	-18.7
CCS(=O)(=O)c1nc(S(=O)(=O)c2ccc(C)cc2)c(NCCN2CCOCC2)s1	1.6	-0.8	-0.9	5.5	11.2
O=C(O)COc1ccc(CCNS(=O)(=O)c2ccccc2)s1	/	/	/	/	7.2
O=C1CC(c2ccccc2)CC(O)=C1C=Nc1ccccc1Cl (centres undefined)	8.0	-81.3*	1.1	-9.8	-15.6
Cc1ccc(N2C(=O)/C(=C\c3ccc(C(C)C)cc3)N=C2SC2CCOC2=O)cc1 (centres undefined)	1.9	?	-38.3*	-10.5	-10.9
CCN1CCCC1CNC(=O)C(=O)Nc1ccc(OC)cc1 (centres undefined)	1.3	-5.5	4.3	2.9	2.5
COc1ccc(CNC(=O)C2CCN(S(=O)(=O)c3ccc(F)cc3)CC2)cc1	3.5	/	-20.3	-3.1	7.4
COc1ccc(N2CCN(S(=O)(=O)c3ccc4c(c3)NC(=O)C(C)S4)CC2)cc1 (centres undefined)	14.2	9.9	-37.9*	1.6	19.5
CCN1CCN(C(=O)CS(=O)(=O)Cc2nc(-c3ccc(C)cc3)oc2C)CC1	1.7	3.4	-30.6*	-6.7	2.2
CCOc1cc(S(=O)(=O)N(Cc2ccccc2)Cc2ccccc2)c(OCC)cc1-n1cnnn1	4.3	-62.5*	7.3	-5.4	-3.0
COc1cccc(C(c2nnnn2Cc2ccccc2)N2CCN(C3CCCC3)CC2)c1OC (centres undefined)	2.1	0.0	-6.0	0.2	-7.6
COc1cccc(N2CCN(CC(=O)Nc3ccccc3C(=O)NCCc3ccccc3)CC2)c1	0.7	26.9	-16.1	-9.9	33.8*
COc1ccc(COC(=O)C2CCN(S(=O)(=O)c3ccc(F)cc3)CC2)cc1	37.3*	-11.3	-34.6*	-1.8	7.1
C=C[C@@H]1c2ccccc2N(S(=O)(=O)c2ccc(C)cc2)[C@H](c2ccc(OC(C)=O)cc2)C1(C#N)C#N	4.2	?	-7.9	-2.5	4.9
COc1ccc(OC)c(CCNc2nc3cc(OC)c(OC)cc3c3nc(-c4cccnc4)nn23)c1	1.4	/	20.8	-0.8	-14.4
C=CCn1c(C)c(/C=C/c2cc[n+](C)cc2)c2ccccc21	11.4	-8.2	4.1	4.5	2.7
O=C(c1cn(-c2ccccc2)nc1-c1cccs1)N1CCOCC1	4.4	-25.0	-11.3	3.8	-8.6
CCC1CCCCN1S(=O)(=O)c1ccc(C(=O)Nc2nnc(-c3cccs3)o2)cc1 (centres undefined)	2.5	-75.5*	-1.8	3.1	-1.1
O=C(NCCN1CCOCC1)c1cccs1	-0.2	9.9	1.9	2.7	-0.2
CCOC(=O)C1=CCN(S(=O)(=O)c2ccc(C)cc2)C1c1ccccc1 (centres undefined)	/	-9.8	/	/	-1.2
Cc1cccc(NC(=S)NNC(=O)c2csc(C(C)C)c2)c1	-0.4	15.1	-0.5	-4.5	-3.3
CCN(C(=O)CN1c2ccccc2CC1C)c1c(N)n(Cc2ccccc2)c(=O)[nH]c1=O (centres undefined)	2.0	2.7	-0.6	45.5*	-0.2

Screens as filed in PubChem.
